This is part of a sample that, as a whole, favours compounds with a hit. Of some 83,000 tested, about 20% had one in any assay.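 Negative percent growth values reflect cell death: -40 means 40% of the cells present at the start died, and -100 means all died.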 A number with no mark means an inactive call. The source made the active and inactive calls. Rule for the calls: active = growth percent below 10; inactive = the rest.
Assays:
Assay in all cases: NCI-60 one-dose screen, 48 h (100 = growth as untreated, 0 = no growth, -100 = all killed)
RPMI-8226 leukemia = conditions: 10 µM unless noted
OVCAR-8 ovarian = conditions: 10 µM unless noted
OVCAR-5 ovarian = conditions: 10 µM unless noted
OVCAR-4 ovarian = conditions: 10 µM unless noted
SK-OV-3 ovarian = conditions: 10 µM unless noted
IGROV1 ovarian = conditions: 10 µM unless noted
OVCAR-3 ovarian = conditions: 10 µM unless noted
HS 578T breast = conditions: 10 µM unless noted
NCI/ADR-RES ovarian = conditions: 10 µM unless noted
T-47D breast = conditions: 10 µM unless noted
BT-549 breast = conditions: 10 µM unless noted
MDA-MB-435 melanoma = conditions: 10 µM unless noted
SW-620 colon = conditions: 10 µM unless noted
MCF7 breast = conditions: 10 µM
HCT-116 colon = conditions: 10 µM unless noted
KM12 colon = conditions: 10 µM unless noted
HCC-2998 colon = conditions: 10 µM unless noted

SMILES | growth (RPMI-8226 leukemia) | growth (OVCAR-8 ovarian) | growth (OVCAR-5 ovarian) | growth (OVCAR-4 ovarian) | growth (SK-OV-3 ovarian) | growth (IGROV1 ovarian) | growth (OVCAR-3 ovarian) | growth (HS 578T breast) | growth (NCI/ADR-RES ovarian) | growth (T-47D breast) | growth (BT-549 breast) | growth (MDA-MB-435 melanoma) | growth (SW-620 colon) | growth (MCF7 breast) | growth (HCT-116 colon) | growth (KM12 colon) | growth (HCC-2998 colon)
CCN(CC)CCNC(=O)C(Cl)=C1C(Cl)=C(Cl)C(Cl)=C1Cl | 30.6% | 15.8% | 120% | 41.9% | 58.7% | 59.1% | 40.1% | 82.2% | 44.7% | 56.6% | 33.3% | 33.9% | 34.7% | 28.7% | 13.9% | 23.6% | –
CC(C)C[C@H](C(=O)N[C@H](C(N)=O)C(C)C)N1CC=CCN(OCc2ccccc2)S1(=O)=O | 98.7% [2.5 µM] | 95.2% [2.5 µM] | 95.2% [2.5 µM] | 109% [2.5 µM] | 88.3% [2.5 µM] | 107% [2.5 µM] | 112% [2.5 µM] | 107% [2.5 µM] | 95.6% [2.5 µM] | 95.7% [2.5 µM] | 98.5% [2.5 µM] | 115% [2.5 µM] | 102% [2.5 µM] | – | 83.2% [2.5 µM] | 114% [2.5 µM] | 108% [2.5 µM]
CN(O)c1nc(N(C)O)nc(N2CCOCC2)n1 | 36.8% | 33.8% | 68.9% | 1.09% (active) | 8.47% (active) | 20.1% | 5.41% (active) | 75.9% | 21.6% | 40.9% | 60.5% | 42.5% | 52.4% | 15.9% | 12.2% | 45.8% | 40.5%
O=C1C(=O)c2c(ccc3ccccc23)-c2ccccc21 | 4.32% (active) | 2.95% (active) | -22.4% (active) | -95.3% (active) | 91.5% | -21.4% (active) | -25.5% (active) | -8.76% (active) | -1.89% (active) | -48.6% (active) | -72.6% (active) | -58.6% (active) | -73% (active) | -47.6% (active) | -53.8% (active) | 18.4% | –
CN(CCc1ccccc1)C(=S)N(C(=O)c1ccc([N+](=O)[O-])cc1)c1ccc(Cl)cc1 | -15.8% (active) | 99.3% | 100% | 86.3% | 102% | 105% | 83.5% | 95.2% | 98.4% | 68% | – | 85.9% | 75.3% | 33% | 67.3% | 49.6% | 110%
O=c1c2cc(F)cc(Cl)c2sc2c(Cl)nc3ccccc3c12 | 115% | 102% | 95.5% | 98.7% | 95% | 74.8% | 108% | 88.4% | 98.3% | 91.8% | – | 110% | 97.7% | 77.1% | 104% | 101% | 104%
CCCCCCc1cc2cc(-c3nc4ccccc4[nH]3)c(=Nc3ccccc3C)oc2cc1O | -20.2% (active) | 55.8% | 57.7% | 39.4% | 67% | 39.5% | 41.9% | 68.8% | 49.9% | 29% | 77.3% | – | 29.6% | 17.5% | 19.2% | – | -78.2% (active)
CCOC(=O)C1=C(C)c2ccc(OC)c(OC)c2C1 | 85.3% | 95.7% | 102% | 84.7% | 103% | 104% | 117% | 120% | 101% | 78% | 108% | 112% | 104% | – | 102% | 101% | 91.2%
O=C(CCN1C(=O)c2ccccc2C1=O)Nc1ccc(Cl)cc1 | 8.45% (active) | 48.8% | 104% | 91.2% | 97.9% | 77.8% | 78.3% | 39.1% | 74.1% | 60.1% | – | 68.9% | 103% | 72.4% | 61.4% | 75% | 75.2%
COc1ccc(C(O)(CCC(C)C)C(CN2CCOCC2)c2ccc(Cl)cc2)cc1 (stereo unspecified) | 46.8% | 67.1% | 103% | 84.6% | 97.7% | 85.1% | 6.49% (active) | 103% | 29.4% | 87.5% | 62.2% | – | 28.5% | 55.6% | 26.6% | 48% | 64.6%
O=c1oc2ccc(I)cc2c(=O)n1-c1ccc(Cl)cc1F | -24.8% (active) | 8.33% (active) | 21.5% | 15.8% | -1.52% (active) | 18.7% | 8.51% (active) | 5.48% (active) | 8.36% (active) | -12% (active) | – | 1.42% (active) | 11.7% | 2.84% (active) | 7.44% (active) | 1.77% (active) | 16.9%

From PubChem BioAssay (NCI)
